The whole screen tested about 39,000 compounds, of which about 3,300 (8.5%) were called active. The sample holds actives, similar compounds and a random draw of the others, so the mix is not that of the screen.

This assay has as its system HepG2. The assay is described as follows: cytotoxicity call (relative viability < 0.9). The following applies: 10 µM.
In the case of `Cc1ccc(CN)s1`, the cytotoxicity call was “inactive”.

`CC(=O)Oc1ccc(-c2cc(=O)c3c(OC(C)=O)cc(OC(C)=O)cc3o2)cc1`: the cytotoxicity call was “inactive”.

Regarding `C[C@@H]1CN([C@H](C)CO)S(=O)(=O)c2ccc(C3=CCCCC3)cc2O[C@H]1CN(C)S(=O)(=O)c1cn(C)cn1`, the cytotoxicity call was “inactive”.

In the case of `COc1ccc(NC(=O)N(C)C[C@@H]2Oc3c(NC(=O)c4ccc(-c5nccs5)cc4)cccc3C(=O)N([C@@H](C)CO)C[C@H]2C)cc1`, the cytotoxicity call was “inactive”.

As to `COc1ccc(S(=O)(=O)N(C)C[C@H]2Oc3c(NC(=O)C4CCOCC4)cccc3C(=O)N([C@@H](C)CO)C[C@@H]2C)cc1`, the cytotoxicity call was “inactive”.

With `C[C@@H]1CCCCO[C@H](CN(C)C(=O)Nc2ccc3c(c2)OCO3)[C@@H](C)CN([C@H](C)CO)C(=O)c2cc(NC(=O)c3ccccc3)ccc2O1`, the cytotoxicity call is “inactive”.

As for `C/C=C/c1ccc2c(c1)O[C@@H](CN(C)Cc1ccc(C(=O)O)cc1)[C@H](C)CN([C@H](C)CO)S2(=O)=O`, the cytotoxicity call is “inactive”.

For `CC/C=C\C/C=C\C/C=C\C/C=C\C/C=C\C/C=C\CCC(=O)OCC`, the cytotoxicity call is “inactive”.

In the case of `C[C@H](CO)N1C[C@H](C)[C@@H](CN(C)C(=O)Nc2ccc3c(c2)OCO3)Oc2ccc(NC(=O)C3CC3)cc2CC1=O`, the cytotoxicity call was “inactive”.

On to `C[C@H](CO)N1C[C@H](C)[C@H](CN(C)Cc2ccc(Cl)c(Cl)c2)Oc2ccc(NC(=O)Cc3cn(C)c4ccccc34)cc2C1=O`, for which the cytotoxicity call is “inactive”.

As for `CN(C)CCCNC(=O)C[C@H]1CC[C@@H]2[C@H](COc3ccc(NC(=O)c4ccc5c(c4)OCO5)cc3C(=O)N2C)O1`, the cytotoxicity call is “inactive”.

For `C[C@@H]1CN([C@H](C)CO)C(=O)c2cc(NC(=O)CCC(F)(F)F)ccc2O[C@@H](C)CCCCO[C@H]1CN(C)Cc1ccncc1`, the cytotoxicity call was “inactive”.

On to `Cc1noc(C)c1S(=O)(=O)Nc1ccc2c(c1)C(=O)N([C@@H](C)CO)C[C@H](C)[C@H](CN(C)S(=O)(=O)c1ccc(Cl)cc1)O2`, for which the cytotoxicity call was “inactive”.

For the compound `C[C@@H]1CN([C@H](C)CO)C(=O)c2cc(-c3cncnc3)cnc2O[C@@H]1CN(C)C(=O)Nc1ccc2c(c1)OCO2`, the cytotoxicity call was “inactive”.

For the compound `O[C@H]1[C@H](O)[C@@H](O)[C@H]2O[C@@H]2[C@@H]1O`, the cytotoxicity call was “inactive”.

Turning to `CN1CCC(=C2c3ccccc3CC(=O)c3sccc32)CC1.O=C(O)C=CC(=O)O`, the cytotoxicity call is “inactive”.

For `C[C@H](CO)N1C[C@H](C)[C@H](CN(C)C(=O)CCC(F)(F)F)OCCCC[C@H](C)Oc2ccc(NC(=O)Cc3ccccc3)cc2C1=O`, the cytotoxicity call was “inactive”.

For `OC[C@H]1O[C@@H](n2cnc3c(N[C@@H]4CCOC4)ncnc32)[C@H](O)[C@@H]1O`, the cytotoxicity call is “inactive”.

As for `Cc1noc(C)c1S(=O)(=O)Nc1ccc2c(c1)C(=O)N([C@H](C)CO)C[C@H](C)[C@@H](CN(C)Cc1ccc(C(=O)Nc3ccccc3N)cc1)OCCCC[C@@H](C)O2`, the cytotoxicity call is “active”.

Take `C[C@H]1CN([C@@H](C)CO)C(=O)c2cc(NC(=O)Nc3ccc(C(F)(F)F)cc3)ccc2O[C@@H]1CN(C)Cc1ccc(C(=O)Nc2ccccc2N)cc1`: the cytotoxicity call was “inactive”.

On to `C[C@H](CO)N1C[C@H](C)[C@@H](CN(C)C(=O)Nc2cccc3ccccc23)Oc2ccc(NS(=O)(=O)c3ccc(F)cc3)cc2C1=O`, for which the cytotoxicity call is “inactive”.

With `O=C(C[C@H]1CC[C@@H]2[C@H](COC[C@H](O)CN2CC2CCOCC2)O1)N1CCOCC1`, the cytotoxicity call was “inactive”.

For the compound `O=C(C[C@H]1C=C[C@@H](NC(=O)c2ccc(F)cc2)[C@@H](CO)O1)NCc1ccncn1`, the cytotoxicity call was “inactive”.

For the compound `O=C1OC2(c3ccc(O)cc3Oc3cc(O)ccc32)c2ccccc21`, the cytotoxicity call was “inactive”.

As for `C[C@H]1CN([C@@H](C)CO)C(=O)c2cccc(NC(=O)c3nc4ccccc4s3)c2O[C@@H]1CN(C)Cc1ccc(C(=O)Nc2ccccc2N)cc1`, the cytotoxicity call was “inactive”.

In the case of `C[C@H]1CN([C@@H](C)CO)C(=O)c2cccc(NC(=O)c3ccc(-c4nccs4)cc3)c2O[C@@H]1CN(C)C(=O)Nc1ccc(F)cc1`, the cytotoxicity call was “inactive”.

As for `COc1ccc([Si](C)(C)[C@H]2[C@H](CCO)O[C@@]3(C(=O)N(Cc4ccccc4)c4ccc(N5C(=O)c6ccccc6Oc6ccccc65)cc43)[C@@H]2C)cc1`, the cytotoxicity call was “active”.

Turning to `C=CCC[C@H](Cc1ccc(F)cc1)C(=O)OC[C@@H](Cc1c[nH]c2ccccc12)NC(=O)[C@H](CC=C)CC(=O)N[C@@H](CO)Cc1ccccc1`, the cytotoxicity call was “active”.

For `C[C@@H]1CN([C@H](C)CO)C(=O)Cc2cc(NS(=O)(=O)c3ccc(F)cc3)ccc2O[C@@H]1CN(C)Cc1ccc(-c2ccccc2)cc1`, the cytotoxicity call is “active”.

With `O=C(NC1CCCCCCC1)c1ccccc1-c1ccccc1`, the cytotoxicity call was “inactive”.

`N=C(N)NCCC[C@@H]1NC(=O)[C@@H](N)CSSC[C@@H](C(=O)O)NC(=O)[C@H](CC(=O)O)NC(=O)[C@@H]2CCCN2C(=O)CNC(=O)[C@H](CCCCN)NC(=O)[C@H](CC(=O)O)NC(=O)CNC1=O`: the cytotoxicity call was “inactive”.

As to `O=C(C[C@@H]1CC=CCCC(=O)OC[C@H](Cc2c[nH]c3ccccc23)NC1=O)N[C@@H](CO)Cc1ccccc1`, the cytotoxicity call is “inactive”.

`C[C@@H]1CN([C@H](C)CO)C(=O)c2cc(NC(=O)CCC(F)(F)F)ccc2O[C@H]1CN(C)Cc1ccc(-c2ccccc2)cc1`: the cytotoxicity call was “active”.

With `Cc1noc(C)c1NC(=O)N[C@@H]1C=C[C@@H](CC(=O)N2CCN(C)CC2)O[C@H]1CO`, the cytotoxicity call was “inactive”.

Consider `C[C@@H]1CN([C@H](C)CO)C(=O)c2cc(NC(=O)Nc3ccc4c(c3)OCO4)ccc2O[C@@H]1CN(C)Cc1ccc(-c2ccccc2)cc1`, for which the cytotoxicity call is “active”.

`COCC#Cc1ccc2c(c1)O[C@H](CN(C)C(=O)Nc1ccc(OC)cc1)[C@H](C)CN([C@H](C)CO)S2(=O)=O`: the cytotoxicity call was “inactive”.

In the case of `COc1ccc(N2CCN(c3nc(NCCO)nc(N4CCOCC4)n3)CC2)cc1`, the cytotoxicity call was “inactive”.

Regarding `COc1ccc(S(=O)(=O)N2C[C@@H](O)COC[C@H]3O[C@H](CC(=O)N[C@H]4CCN(Cc5ccccc5)C4)CC[C@@H]32)cc1`, the cytotoxicity call is “inactive”.

In the case of `C[C@@H]1CN([C@H](C)CO)C(=O)c2cc(NC(=O)C3CCCCC3)ccc2O[C@H]1CN(C)Cc1ccc(Oc2ccccc2)cc1`, the cytotoxicity call was “inactive”.

As to `C[C@@H]1CCCCO[C@@H](CN(C)S(=O)(=O)c2ccc(Cl)cc2)[C@H](C)CN([C@H](C)CO)C(=O)c2cc(NC(=O)c3ccccc3)ccc2O1`, the cytotoxicity call was “inactive”.

As to `CC=C(C)C(=O)O[C@H]1[C@H](OC(C)=O)[C@]2(CO)[C@H](O)C[C@]3(C)C(=CC[C@@H]4[C@@]5(C)CC[C@H](O[C@@H]6O[C@H](C(=O)O)[C@@H](O[C@@H]7O[C@H](CO)[C@@H](O)[C@H](O)[C@H]7O)[C@H](O)[C@H]6O[C@@H]6O[C@H](CO)[C@@H](O)[C@H](O)[C@H]6O)[C@](C)(CO)[C@@H]5CC[C@]43C)[C@@H]2CC1(C)C`, the cytotoxicity call was “active”.

For the compound `C[C@H]1CN([C@@H](C)CO)C(=O)c2cccc(NC(=O)C3CCOCC3)c2O[C@H]1CN(C)Cc1ccc(-c2ccccc2)cc1`, the cytotoxicity call was “inactive”.

Consider `CC1CCC2C(C)C(OC(=O)CCC(=O)O)OC3OC4(C)CCC1C32OO4` (stereo not given), for which the cytotoxicity call was “active”.

On to `C[C@@H]1CN([C@H](C)CO)C(=O)Cc2cc(NC(=O)CCC(F)(F)F)ccc2O[C@H]1CN(C)C(=O)Nc1ccc(C(F)(F)F)cc1`, for which the cytotoxicity call is “inactive”.

Take `C[C@](N)(Cc1ccc(O)c(O)c1)C(=O)O`: the cytotoxicity call was “active”.

As for `COc1ccc(S(=O)(=O)Nc2ccc3c(c2)C(=O)N([C@H](C)CO)C[C@@H](C)[C@@H](CN(C)C(=O)NC(C)C)O3)cc1`, the cytotoxicity call was “inactive”.

As to `C[C@@H]1CCCCO[C@H](CN(C)Cc2ccc3c(c2)OCO3)[C@@H](C)CN([C@H](C)CO)C(=O)c2cc(NC(=O)c3ccccc3)ccc2O1`, the cytotoxicity call was “inactive”.

In the case of `COc1cccc(C(=O)Nc2ccc3c(c2)C(=O)N(C)[C@@H]2CC[C@H](CC(=O)NCCCN4CCOCC4)O[C@@H]2CO3)c1`, the cytotoxicity call is “inactive”.

As for `C[C@@H]1CN([C@@H](C)CO)C(=O)c2cccc(NC(=O)Nc3ccc(C(F)(F)F)cc3)c2O[C@H]1CN(C)C(=O)NC1CCCCC1`, the cytotoxicity call is “active”.

Regarding `COc1ccc(S(=O)(=O)Nc2ccc3c(c2)C(=O)N([C@@H](C)CO)C[C@@H](C)[C@@H](CN(C)CC2CC2)O3)cc1`, the cytotoxicity call is “inactive”.

For the compound `C[C@H](CO)N1C[C@H](C)[C@H](CN(C)S(C)(=O)=O)Oc2ncc(C#Cc3ccc(C(F)(F)F)cc3)cc2C1=O`, the cytotoxicity call was “inactive”.

`O=C(C[C@@H]1CC[C@@H]2[C@H](COC[C@@H](O)CN2S(=O)(=O)c2ccccc2F)O1)N1CCC(Cc2ccccc2)CC1`: the cytotoxicity call is “inactive”.

For `COc1ccc(NC(=O)N(C)C[C@H]2OCCCC[C@H](C)Oc3ccc(NS(=O)(=O)c4ccc(OC)cc4)cc3C(=O)N([C@H](C)CO)C[C@@H]2C)cc1`, the cytotoxicity call was “inactive”.

For the compound `Cn1cnc(CCNC(=O)C[C@H]2CC[C@@H]3[C@H](COC[C@@H](O)CN3C(=O)C3CC3)O2)c1`, the cytotoxicity call was “inactive”.

As to `C[C@H](CO)N1C[C@H](C)[C@H](CN(C)Cc2ccc(-c3ccccc3)cc2)Oc2ccc(NC(=O)Cc3cn(C)c4ccccc34)cc2C1=O`, the cytotoxicity call was “active”.

(Values after the antibiotic and cytotoxicity screens of Wong et al. (2023).)
